SARS PLP yeast – qHTS of Yeast-based Assay for SARS-CoV PLP; 0.19% of 330,000 active; Potency, µM (titrated, usually from 32.9 µM), actives largely listed as activators; AID 485353, 2010; S. cerevisiae expressing SARS-CoV PLpro, growth rescue; calls by dose curve; also: nearly all actives have a fitted effect of over 55% in size
Pf growth 48h – Primary qHTS for delayed death inhibitors of the malarial parasite plastid, 48 hour incubation; P. falciparum luciferase growth in erythrocytes, 48 h; Potency, µM (top dose mostly 28.7 µM), usual class: inhibitors; 5.9% of 310,000 active
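Firefly luciferase activity from engineered P. falciparum reports growth; inhibitors lower the luminescent signal. Cultures contained 2% hematocrit erythrocytes at 0.1% final parasitemia.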
Sm TGR block – qHTS Assay for the Inhibitors of Schistosoma Mansoni Peroxiredoxins; Schistosoma mansoni thioredoxin glutathione reductase (TGR), Q962Y6; purified TGR, DTNB reduction, TNB absorbance 405 nm; Potency, µM (titrated, usually from 114 µM), usual class: inhibitors; 3% of 360,000 active; AID 485364, 2010; also: nearly all actives have a fitted effect of over 60% in size
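First, TGR (20 nM dispensed) and NADPH were mixed with compound. Second, a 15 min room-temperature incubation followed. Third, further NADPH and then DTNB were added to start the reaction. Finally, TNB absorbance was monitored kinetically.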
Pf growth 96h – Primary qHTS for delayed death inhibitors of the malarial parasite plastid, 96 hour incubation. P. falciparum luciferase reporter growth, 96 h. Potency, µM (top dose mostly 28.7 µM), hits mostly inhibitors. 6.9% of 320,000 active
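Compounds incubated with erythrocytes infected by luciferase-expressing P. falciparum (2% hematocrit, 0.05% parasitemia final) for 96 hours, 37 C in 5% CO2. Growth inhibition scored as decreased luciferase luminescence.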
HCV inhibitor – qHTS Assay for Inhibitors of Hepatitis C Virus (HCV). Huh7.5.1 HCVcc-Cre infection, luciferase reporter, 44 h. Potency, µM (titrated, usually from 41.8 µM), usual class: inhibitors. 3.4% of 340,000 active
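After 44 h co-culture of compound, cells and HCVcc-Cre (~0.5 moi), substrate is added for 15 min at room temperature and luciferase measured over 15 sec. Cells were seeded at 1,000/well and pre-cultured 4 h.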
HCMV antiviral – qHTS Assay for inhibitors of the human cytomegalovirus (HCMV) | HFF cells, HCMV-luciferase reporter, 72 h; active compounds read low | activity change, negative = inhibition, % at 57.5 µM | AID 1259415, 2018 | 4.5% of 410,000 active; in the data active = activity change below about -60%; inconclusive = no clear call, values can overlap the other calls; inactive = above about -39%
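Luciferase read-out from HCMV-luciferase-infected HFFs (MOI 1 PFU/cell) 72 h post infection at 37C; compounds added after 16 h cell attachment; activity normalized between buffer-only basal and Salinomycin (10uM) inhibitor controls.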
A number is an active result; n = inactive; u = inconclusive; x = not tested or not shown; ! = not confirmed by another sample; [ ] = dose if it differs, or a comment. Compounds with a hit are over-represented: about 15% of the library has one in this group of screens. Unless noted, calls follow the shape of the dose curve; as a rule, active = well fitted curve in the direction sought with a large enough effect; inconclusive = small, poorly fitted or top-dose-only effect, or another doubt; inactive = no such curve, though single readings can be large; an effect the other way counts as inactive or inconclusive.

SMILES | SARS PLP yeast | Pf growth 48h | Sm TGR block | Pf growth 96h | HCV inhibitor | HCMV antiviral
COCCN1C[C@@H](CO)O[C@@H](n2cnc3c(NCc4ccco4)ncnc32)C1 | x | x | x | x | x | n
CCOC(=O)C1=C(NC(=S)NC(=O)c2ccccc2)c2ccccc2CC1C(C)C (stereo unspecified) | n | u | n | n | u | -77
Cc1nnc(SCC(=O)OC2CC(C)CCC2C(C)C)[nH]c1=O (stereo unspecified) | n | x | n | x | n | n
CC1CCN(C(=O)c2ccc(NC(=O)C3CCCO3)cc2)CC1 (stereo unspecified) | n | n | n | 15µM | n | n
C#CCOCCOCCOCCNc1nc(N2CCN(C(=O)CCCCCCCCCCNC(=O)[C@H](CCCCN)n3cc(CCO)nn3)CC2)nc(N2CCN(C(=O)CCCCCCCCCCNC(=O)[C@H](CCCN=C(N)N)n3cc(C[C@@H](C)CC)nn3)CC2)n1 | n | 12µM | n | 4.7µM | u | x
CCO[C@@H](Cc1ccc(OCCc2ccc(OS(C)(=O)=O)cc2)cc1)C(=O)O | x | x | x | x | x | n
Cc1ccc(N2CCN(C(=O)c3nn(C)c4c3CSc3ccccc3-4)CC2C)cc1 (stereo unspecified) | x | x | n | x | x | n
O=C(COC(=O)Cc1c(Cl)cccc1Cl)Nc1ccc(OC(F)(F)F)cc1 | n | n | n | n | u | n
COc1cccc(-c2csc(N3CCN(CC(=O)NNC(=O)c4ccc(Br)cc4)CC3)n2)c1 | n | u | n | n | n | n
CC(C)CC(=O)/C(=C/c1ccc(N(C)C)cc1)n1cncn1 | n | n | n | u | n | -60
CC1CCN(CCNC(=O)c2ccc(NC(=O)C3CCCO3)cc2)CC1 (stereo unspecified) | n | n | n | n | n | n
CCN1CCN(c2cc(-c3ccccc3)nc3cc(-c4cccc(F)c4)nn23)CC1 | n | u | n | 12µM | u | n
O=C1C2CCCN2C(c2cccnc2)N1c1ccc(Cl)cc1 (stereo unspecified) | n | u | n | n | n | n
COc1ccc(OC)c(NC(=O)C(C)n2nc(C)c3c(C)n(-c4ccccc4)nc3c2=O)c1 (stereo unspecified) | x | x | n | x | x | n
CCOc1ccccc1NC(=O)Nc1cccc(S(N)(=O)=O)c1 | n | n | n | n | 32µM | u
c1ccc(CCn2c3ccccc3c3nnc(SCc4ccc5nonc5c4)nc32)cc1 | n | x | n | u | u | -81
Cc1nc(SCc2ccccc2)c([N+](=O)[O-])[nH]1 | n | u | n | n | n | n
CN1/C(=C\C=N\NC(=O)c2cccnc2)C(C)(C)c2ccccc21 | n | 0.59µM | n | u | n | n
COc1ccccc1Oc1nc(C)c(C(C)=O)cc1C#N | n | n | n | n | u | n
C=CCn1c(SCC(=O)NCCOC)nc2scc(-c3ccco3)c2c1=O | n | u | 17.8µM | u | n | n
Nn1c(SCC(=O)NC(=O)NCc2ccco2)nnc1-c1ccc(OC(F)F)cc1 | n | n | n | x | n | n
CCOC(C(=O)OCCC[N+](C)(CC)CC)(c1ccccc1)c1ccccc1 | n | 2.1µM | n | x | n | n
CCC1CCCCN1CCNC(=O)CCS(=O)(=O)c1ccc(Br)cc1 (stereo unspecified) | n | u | n | 3.3µM | n | n
O=C(c1ccncc1)N1CCN(c2cc(-c3ccccc3)nc3cc(-c4cccc(Cl)c4)nn23)CC1 | x | x | x | x | x | n
N#Cc1c(-n2ncnc2-c2ccccc2C(F)(F)F)sc2c1CCCCC2 | x | x | n | x | x | -69
SMILES | SARS PLP yeast | Pf growth 48h | Sm TGR block | Pf growth 96h | HCV inhibitor | HCMV antiviral
CC[N+](C)(CC)CCOC(=O)C(O)(c1ccccc1)C1CCCCC1 (stereo unspecified) | n | 12µM! | n | 13µM! | n[8.37 µM] | u
COc1cccc(NC(=O)Cn2c(=O)n(CC(=O)NCc3ccc(C)cc3)c(=O)c3sccc32)c1 | x | x | n | x | x | n
COc1cccc(/C(O)=C2\C(=O)C(=O)N(c3ccccn3)C2c2ccccc2OC)c1 (stereo unspecified) | n | n | u | 5.2µM | n | n
CS(=O)(=O)Nc1ccc(-c2cnc3cccnn23)cc1 | x | x | x | x | x | -64
Cc1nn(Cc2ccc(F)cc2)c(C)c1NC(=O)c1cc(-c2ccc3c(c2)OCO3)on1 | n | n | n | u | u | n
CC(C)C[C@@H]1NC(=O)[C@H](Cc2ccc(O)cc2)NC(=O)[C@H](CCC(N)=O)NC(=O)c2cc([N+](=O)[O-])cc(I)c2NCC[C@@H](C(N)=O)NC1=O | n | n | u | n | n[8.37 µM] | x
Cc1ccc(-c2csc(NS(=O)(=O)c3cccc(F)c3)n2)o1 | n | x | x | x | n | n
COc1cc2ncnc(NCc3ccc(C)cc3)c2cc1OC | n | u | n | u | n | n
COc1ccc(S(=O)(=O)N2CCCCC2)cc1NC(=O)C1CC(=O)N(Cc2ccccc2)C1 (stereo unspecified) | n | 13µM | n | 12µM | n | n
OC1CCC(Nc2nccc3[nH]c(-c4cccc(C(F)(F)F)c4)nc23)CC1 (stereo unspecified) | x | x | x | x | x | n
COc1ccc(N2C(=O)C3CCCN3C2c2ccc(Cl)cc2)cc1 (stereo unspecified) | u | x | n | 9.28µM | n | n
COc1cc2ncnc(NCCc3ccccc3)c2cc1OC | n | 10µM | x | u | 11µM | u
CCCCOC(=O)Cn1c(=O)c2c(nc(Br)n2Cc2ccccc2)n(C)c1=O | n | 9.3µM | n | u | u | n
CCCN(C(=O)c1cc(-c2ccco2)nc2ccccc12)c1c(N)n(Cc2ccccc2)c(=O)[nH]c1=O | n | u | 8.9µM | u | n | n
CCN(CC)C(=O)c1ccc(S(=O)(=O)N2CCC(c3nc4ccccc4s3)CC2)cc1 | n | u | n | u | 2.5µM | -96
Brc1ccc2c(c1)OCCOCCOCCOCCOCCO2 | n | n | n | 10µM | n | n
CCON=O | x | n | x | 2.7µM | x | x
O=C(NCCCN1CCCC1)c1ccc(CS(=O)(=O)c2ccc(Br)cc2)o1 | n | x | n | u | n | n
Oc1cccc(/C=N/N(Cc2ccccc2)c2ccccc2)c1 | n | 6.6µM | n | u | u | u
COc1ccc(NC(=O)/C(C#N)=C/c2ccc(OCCN3CCOCC3)c(OC)c2)c(OC)c1 | n | n | n | 13.1µM | n | x
O=C(O)C(O)(c1ccccc1)C1CCCCC1 (stereo unspecified) | n | n | n | u | n | n
CC(C)C(=O)N1CCC2(CC1)Oc1ccc(F)cc1C(=O)C21CC(c2cccnc2)=NO1 (stereo unspecified) | n | n | n | n | x | x
Cc1cc(Cl)ccc1NC(=S)N(CCCN1CCOCC1)Cc1cccs1 | n | u | n | 12µM | n | n
CCCC1(C(=O)OC)NC(c2ccco2)C2C(=O)N(c3ccc(C)cc3)C(=O)C21 (stereo unspecified) | n | n | n | u | n | n
CCOc1ccccc1NC(=O)Nc1ccc2c(c1)CCC2 | n | n | n | u | 13µM | n
CN1/C(=C\C=N\NC(=O)c2ccc(O)cc2)C(C)(C)c2ccccc21 | n | n | n | u | u | -90
Cc1ccc(-c2cc(C(=O)OCC(=O)N(C)c3c(N)n(Cc4ccccc4)c(=O)[nH]c3=O)c3ccccc3n2)o1 | n | u | n | u | n | n
